Compounds with a hit are over-represented: about 4.2% of the library has one in this group of screens.
BJeLR viability: BJeLR cell viability loss | BJeLR (HRASV12) viability, CellTiter-Glo ATP luminescence, 48 h | inhibition, % (concentration not given with the values) | 300,000 tested, 0.17% active; in the data active = inhibition above about 50%
RecA intein inh: blocks M. tuberculosis RecA intein splicing | P9WHJ3 | cell-free RecA intein splicing, fluorescence | inhibition, % (no concentration beside the values) | 290,000 tested, 0.75% active | AID 2221; in the data active = inhibition above about 30%;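 note: 0% = vehicle wells and 100% = reference inhibitor control wells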
PrPC surface inh: cell surface PrPC inhibition, primary TR-FRET screen. 370,000 tested, 0.43% active. inhibition, % at 13.8 µM. TR-FRET read-out. P04156; in the data active = inhibition above about 24%; note: 0% = median of the test wells and 100% = reference compound wells
GDH-TPI counter-1: inhibits GDH-TPI coupling enzymes, artifact for Mtb FBA screen | GDH-TPI coupled enzyme counterscreen, NADH absorbance | 360,000 tested, 1.2% active | inhibition, % at 4.8 µM; in the data active = inhibition above about 30%;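 note: 0% = DMSO wells and 100% = wells lacking the enzyme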
FBA Mtb inh: inhibits M. tuberculosis FBA enzyme | purified M. tuberculosis FBA, fluorescence read-out | 360,000 tested, 2.3% active | inhibition, % at 1 µM | P9WQA3;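 note: 0% = vehicle and 100% = reference inhibitor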
Target sequence (P9WQA3 whole entry, looked up): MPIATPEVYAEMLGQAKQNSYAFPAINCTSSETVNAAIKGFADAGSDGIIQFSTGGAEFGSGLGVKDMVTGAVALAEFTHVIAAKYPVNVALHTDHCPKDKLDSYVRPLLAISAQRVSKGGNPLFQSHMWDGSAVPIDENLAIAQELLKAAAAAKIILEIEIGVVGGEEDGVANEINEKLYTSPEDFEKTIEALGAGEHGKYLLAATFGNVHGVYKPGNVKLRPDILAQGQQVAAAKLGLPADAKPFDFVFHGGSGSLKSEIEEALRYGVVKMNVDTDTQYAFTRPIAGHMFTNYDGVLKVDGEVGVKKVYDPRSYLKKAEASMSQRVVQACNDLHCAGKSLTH
Mtb FBA inh conf: confirmation of M. tuberculosis fructose-bisphosphate aldolase inhibitors | shares compounds with FBA Mtb inh | purified M. tuberculosis FBA, fluorescence read-out | inhibition, % at 1 µM | 5,600 tested, 78% active | AID 651616;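 note: 0% = vehicle wells and 100% = reference inhibitor wells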
GDH-TPI counter-2: GDH-TPI inhibition counter-screen for FBA inhibitors | shares compounds with FBA Mtb inh | GDH-TPI coupled enzyme counterscreen, fluorescence | inhibition, % at 1 µM | 5,600 tested, 81% active; in the data active = inhibition above about 10%
GDH-TPI dose: counter-screen for M. tuberculosis FBA inhibitors: GDH-TPI dose response | shares compounds with FBA Mtb inh | GDH-TPI coupled enzyme assay, fluorescence, artifact counterscreen | IC50, µM | 170 tested, 79% active; call rule not given here
* marks the source's active call; other numbers are inactive results; / = not tested or not shown; + = active, no number. Cut-off read from the data, not from the text of the source, unless noted: active = inhibition above about 27%; inactive = the rest.

SMILES | BJeLR viability | RecA intein inh | PrPC surface inh | GDH-TPI counter-1 | FBA Mtb inh | Mtb FBA inh conf | GDH-TPI counter-2 | others
COc1cc(OC)c(OC)cc1/C=N/NC(=O)c1ccc2nc[nH]c2c1 | -6 | -2 | -6 | 26 | 2 | / | /
COc1ccc(N2CCN(CCC(N)=O)CC2)cc1 | 9 | -8 | -3 | 7 | 31* | 78* | 53*
CC(C)C1NC(C(=O)O)Cc2c1[nH]c1ccccc21 (stereo unspecified) | -3 | -5 | -8 | 9 | 45* | 164* | 142*
O=[N+]([O-])c1ccccc1/C=C/C=Nn1c(-c2ccc(F)cc2)n[nH]c1=S | / | / | -7 | / | / | / | /
CCOC(=O)[C@@]12CN(C(=O)OC(C)(C)C)CC=C1N(Cc1ccc(OC)cc1)C(=O)[C@H]2CC(=O)NCc1cccs1 | / | / | 12 | / | / | / | /
C(=N\Nc1nc2ccccc2[nH]1)/c1ccccc1 | -8 | -16 | 4 | 15 | 0 | / | /
CN(C(=O)Nc1ccc(Cl)c(Cl)c1)c1ccccc1C(=O)O | 1 | -1 | 1 | 12 | 68* | 142* | 134*
Nc1ccccc1C(=O)NCc1ccccc1 | 2 | -2 | 2 | -5 | 44* | 1 | 4
COc1ccc(/C=C(/NC(=O)c2cccc([N+](=O)[O-])c2)C(=O)O)cc1OC | 3 | -6 | -13 | 7 | 3 | / | /
CCC(c1nnc(SCC(=O)NC2CCCCC2)n1Cc1ccccc1)N(C)C (stereo unspecified) | 0 | 11 | 2 | -7 | 43* | + | 153*
CCOC(=O)N1CCC2(CC1)C(C#N)=C(N)OC1=C2C(=O)CC(C)(C)C1 | 3 | -2 | -3 | 10 | -1 | / | /
Cc1nn(-c2ccccc2)c2sc(C(=O)OC3CCOC3=O)cc12 (stereo unspecified) | 2 | -2 | 5 | 3 | 56* | 31* | 20*
N#Cc1nc(-c2ccco2)oc1NCc1ccc(F)cc1 | 4 | 1 | 1 | 3 | 40* | 103* | 84*
CCCc1cc(N2CCN(C(=O)c3ccco3)CC2)n2c(nc3ccccc32)c1C#N | 12 | -90 | -14 | 1 | 32* | 100* | 84*
COc1cc(NC(=O)COC(=O)[C@@H]2CCCN2S(=O)(=O)c2ccc(Cl)cc2)cc(OC)c1OC | 8 | 3 | 6 | 8 | 6 | / | /
CCS(=O)(=O)N(C)C[C@@H]1OCc2ccccc2-c2c(n(C)c3ccccc23)C(=O)N([C@H](C)CO)C[C@@H]1C | / | / | -6 | / | / | / | /
CCOc1ccc(-n2c(SCc3cccc4ccccc34)nnc2-c2ccc(C)cc2)cc1 | / | / | 2 | / | / | / | /
CC(C)N1CCCCC(NC(=O)c2ccc(-c3ccccc3)cc2)C1=O (stereo unspecified) | / | / | 0 | / | / | / | /
CCc1cc(=O)oc2cc(C)cc(OC(C)C(=O)NCCCN3CCOCC3)c12 (stereo unspecified) | -9 | -2 | -10 | 4 | 59* | 85* | 60*
O=C(c1ccoc1)N1CCN(c2cc(-c3ccco3)nc3cc(-c4ccco4)nn23)CC1 | / | / | -12 | / | / | / | /
COc1ccc(-c2cc(=O)c3ccc(O)cc3o2)cc1OC | / | / | -12 | 25 | 54* | 6 | 4
CC(=O)CC[C@H]1CC[C@]2(CCCN(S(=O)(=O)c3ccccc3)C2)O1 | / | / | 4 | / | / | / | /
CC(C)OC(=O)/C(=C\c1ccc2c(c1)c1ccccc1n2C)NC(=O)c1ccccc1 | -5 | -3 | 2 | 21 | 2 | / | /
Nc1ccccc1C(=O)NCCN1CCNC1=O | 6 | 0 | 2 | 10 | 93* | 90* | 77*
CNC(=S)N(CCc1ccccc1)Cc1cc2cc(OC)c(OC)cc2[nH]c1=O | -12 | 0 | -3 | 24 | 12 | / | /
SMILES | BJeLR viability | RecA intein inh | PrPC surface inh | GDH-TPI counter-1 | FBA Mtb inh | Mtb FBA inh conf | GDH-TPI counter-2 | others
O=C(Nc1cccs1)OC1CC2CC1[C@H]1CCCCN1C2 (stereo partly specified) | / | / | 0 | / | / | / | /
NC(=NCc1ccccc1)NC(=O)c1nc(Cl)c(N)nc1N | -5 | -1 | -15 | 15 | 37* | 32* | 37*
Cc1cc2nc(-c3ccc(SCc4ccccn4)nc3)[nH]c2cc1C | -10 | 0 | 5 | 38* | 41* | 54* | 51*
CC1=NN(c2cc(Cl)c(S(=O)(=O)O)cc2Cl)C(=O)C1 | / | / | 0 | 13 | -1 | / | /
COc1ccc(OC)c(S(=O)(=O)N2CCCCC2C(=O)N2CCN(c3ccc(F)cc3)CC2)c1 (stereo unspecified) | / | / | -1 | / | / | / | /
CCn1c2c(n(C(C)=O)c1=O)C=C(C(=O)N1CCCC1)C(C)C(c1ccccc1)=C2 (stereo unspecified) | / | / | -11 | / | / | / | /
O=C(c1ccco1)N1CCC(Oc2cccnc2)CC1 | / | / | 1 | / | / | / | /
CCOC(=O)C1=C(C)NC2=C(C(=O)CC(C)(C)C2)C1c1cccc(C)n1 (stereo unspecified) | 6 | -77 | -2 | -4 | 37* | 174* | 159*
O=c1c2c(nc3cc(-c4ccc(F)cc4)[nH]n13)CCC2 | 15 | -2 | 7 | 4 | 38* | 119* | 81*
Cc1c(C)c2ccc(OCC(=O)Nc3ccc(CN4CCOCC4)cc3)cc2oc1=O | -8 | 1 | 7 | 10 | 47* | 88* | 86*
COc1cc(OC)cc(-c2c(-c3cccs3)c3cc(-c4ccc(OC)c(OC)c4)ccc3n2C)c1 | / | / | 1 | 19 | 32* | + | 170*
COc1ccc(NC(=O)N2CCC(N(C)CCC(C)C)CC2)cc1OC | / | / | 6 | / | / | / | /
COCCN(CCOC)c1cc(C)c(C#N)c2nc3ccccc3n12 | -3 | -201 | -6 | 7 | 39* | 43* | 41*
O=C(NCC(c1ccccc1)c1ccccc1)[C@H](Cc1ccccc1)NC1(C(=O)NC2CCCCC2)CCOCC1 | / | / | 7 | / | / | / | /
COC(=O)c1c(C(=O)OC)n(CCCN)c2ccc(C)cc12 | -5 | 9 | -4 | 1 | 98* | 100* | 63*
Cc1ccc2nc(-c3ccccn3)oc2c1 | -11 | -4 | 3 | 17 | 103* | 42* | 30*
COc1ccccc1NC(=O)COC(=O)CCc1ccc(S(=O)(=O)N2CCOCC2)cc1 | / | / | -2 | 14 | 31* | 162* | 134*
Cc1cc(OCC(=O)NCc2cccnc2)c2c(C)c(C)c(=O)oc2c1 | -3 | -1 | -9 | 3 | 30* | 140* | 122*
C=CCNc1oc(-c2cccc(Cl)c2)nc1C#N | / | / | 1 | -12 | 3 | / | /

Screens (PubChem)
